ANO1 block – inhibitors of mouse TMEM16A calcium-activated chloride channel; Q8BHY3; HEK293 TMEM16A/YFP iodide influx fluorescence, ionomycin; normalized B-score (activity score, 25-100; higher = stronger inhibition) at 10 µM; 1.2% of 310,000 active; AID 588511;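 active = ratio plate-corrected score three or more library SD toward inhibition, starting fluorescence score within five deviations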;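 also: score derived from kinetic fluorescence span divided by baseline fluorescence per well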
TMEM16A act – activates or potentiates the mouse TMEM16A chloride channel; Q8BHY3; HEK293 TMEM16A/YFP-H148Q/I152L, iodide quench fluorescence; active compounds read low; B-score at 10 µM; 0.3% of 340,000 active;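 active = fluorescence-ratio B-score plate-corrected deviation score at least 3 library SD below zero, with starting fluorescence score within 5 deviations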;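 also: channel opened by trigger with iodide after compound preincubation; score built on the fluorescence ratio of max minus min over baseline; more negative score means more quench and so TMEM16A activation or potentiation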
GPR7 antagonist – antagonists of human GPR7 (neuropeptides B/W receptor 1); P48145; GPR7-expressing cells, fluorescence antagonist assay; inhibition, % at 4.4 µM; 1.1% of 290,000 active; in the data active = inhibition above about 16%, passing the limit was not always enough;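 also: cells stimulated with the agonist NPW; 0% = agonist with vehicle and 100% = vehicle without agonist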
CHT block – inhibits the human high affinity choline transporter. Q9GZV3. CHT-expressing cells, membrane potential dye, choline response; active compounds read low. B-score at 10 µM. 0.86% of 310,000 active;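 active = B-score over 3 SD under the library average, and starting fluorescence ratio not unusually high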;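 also: choline stimulus applied at its EC90 after an EC20 pre-addition; B-score computed on integrated fluorescence ratio after choline addition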
Target sequence (Q9GZV3 whole entry, looked up): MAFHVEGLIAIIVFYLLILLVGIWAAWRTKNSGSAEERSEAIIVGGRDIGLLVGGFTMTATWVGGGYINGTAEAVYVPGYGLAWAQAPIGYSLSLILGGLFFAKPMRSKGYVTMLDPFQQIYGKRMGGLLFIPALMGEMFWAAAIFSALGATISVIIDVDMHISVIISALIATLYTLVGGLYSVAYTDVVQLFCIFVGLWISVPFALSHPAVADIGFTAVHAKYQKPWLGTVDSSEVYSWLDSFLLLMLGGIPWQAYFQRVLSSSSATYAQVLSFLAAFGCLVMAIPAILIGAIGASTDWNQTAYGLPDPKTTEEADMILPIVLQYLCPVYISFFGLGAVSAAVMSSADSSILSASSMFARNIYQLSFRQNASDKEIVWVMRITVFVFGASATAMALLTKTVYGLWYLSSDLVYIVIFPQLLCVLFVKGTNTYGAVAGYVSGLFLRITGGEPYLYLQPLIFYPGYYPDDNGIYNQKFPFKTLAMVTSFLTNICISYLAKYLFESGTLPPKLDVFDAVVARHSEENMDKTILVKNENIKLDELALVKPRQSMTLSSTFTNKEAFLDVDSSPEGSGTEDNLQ
CHT allo act – human CHT allosteric activation | Q9GZV3 | CHT-expressing cells, membrane potential dye, choline EC20; active compounds read high; LV-AA mutant CHT in HEK293 cells | B-score at 10 µM | 0.49% of 310,000 active;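 active = initial fluorescence not abnormally high and integrated response B-score, plate-corrected, over 3 SD above library mean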
Kir21 block – blocks the mouse Kir2.1 inward-rectifier potassium channel; P35561; HEK293-Kir2.1, FluxOR thallium flux fluorescence; active compounds read low; B-score at 10 µM; 0.85% of 310,000 active; AID 1672;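 active = fluorescence ratio B-score at or below minus 3 SD of library scores, with starting-brightness B-score within 2 SD, cut at about -4.2 in these data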;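 also: channel flux triggered by added potassium and thallium sulfate stimulus; B-score of peak minus minimum fluorescence over baseline after thallium stimulus; more negative B-score means stronger Kir2.1 block with less thallium influx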
TMEM16A reconf – reconfirmed blocker of mouse TMEM16A calcium-activated chloride channel | shares compounds with ANO1 block | HEK293 TMEM16A/YFP-H148Q, iodide quench fluorescence; ionomycin added to raise cell calcium | inhibition, % at 10 µM | 39% of 2,300 active | AID 652189;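 active = mean duplicate percent inhibition, scaled so buffer wells are 0 and the reference blocker 100, over three buffer SD above buffer mean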
HEK293 Ca mobil – calcium mobilization counter-screen hit for TMEM16A inhibitor series; 2% of 2,300 active; calcium response (% of ionomycin), % at 10 µM; TMEM16A/YFP HEK293, Fluo4 calcium mobilization; shares compounds with ANO1 block; AID 652231;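 active = duplicate-averaged calcium signal over 20% of the ionomycin maximum, relative to buffer baseline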;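 also: each well's signal is peak minus trough fluorescence divided by its pre-addition baseline; 0% = buffer wells and 100% = ionomycin wells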
Parental YFP cnt – counter-screen for TMEM16A inhibitors: effect in parental YFP-HEK293 cells. iodide YFP quench, ionomycin. shares compounds with ANO1 block. 2,300 tested, under 10 active. YFP ratio F(max-min)/F0 at 10 µM;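 active = yellow fluorescent protein signal ratio exceeding the buffer control mean by over 5 SD of those controls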;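 also: ratio is mean of duplicate wells from kinetic YFP trace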
ClC-1 rat inh – rat ClC-1 inhibition, TMEM16A specificity screen; shares compounds with ANO1 block; CHO ClC-1-YFP, iodide influx fluorescence quench; iodide control reads 0, buffer control 100; ratio percent, % at 10 µM; 2,300 tested, under 10 active; AID 652236;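 active = duplicate-mean ratio percent above the mean of iodide-only control wells, which defines zero, plus 5 of their SD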;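 also: higher percent means stronger block of ClC-1 iodide influx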
* hit, by the source's call; i = inactive; x = not tested or not shown; ! = a repeat was not active. In the library only some 3.7% were active in any assay of this set; here they are far more common.

SMILES | ANO1 block | TMEM16A act | GPR7 antagonist | CHT block | CHT allo act | Kir21 block | TMEM16A reconf | HEK293 Ca mobil | Parental YFP cnt | ClC-1 rat inh
CSc1nc(-c2ccc(Cl)cc2Cl)[nH]c(=O)c1C#N | 25* | i | -4.7 | i | i | 0.68 | 49.5%* | i | -1.11 | -8.0
CCC(C)C(NC(=O)C1CCC(C)CC1)C(=O)NC(C(=O)OC)C(C)C (stereo unspecified) | i | i | -12.5 | i | i | 0.44 | x | x | x | x
Cc1ccc(NS(=O)(=O)c2sc3ccc(Cl)cc3c2C)cc1 | 100* | i | -22.3 | i | i | -0.05 | i | i | -0.98 | -7.0
COc1ccc(C2CC(=O)c3cnc(N4CCN(Cc5ccccc5)CC4)nc3C2)cc1 (stereo unspecified) | 25* | i | -7.3 | i | i | -0.58 | i | i | -1.15 | -5.0
Cc1ccc(CSc2nnc(-c3ccc4c(c3)OCO4)o2)cc1 | i | i | -8.7 | i | i | -1.39 | x | x | x | x
Cc1noc(C)c1COC(=O)c1cccc(S(=O)(=O)N2CCCCCC2)c1 | 25* | i | -1.3 | i | i | x | i | i | -0.815 | -20.5
CCc1ccc(CN(C)Cc2nc(-c3cccc(Cl)c3)no2)nc1 | i | i | -2.5 | i | i | 0.48 | x | x | x | x
O=C(NCCCSc1ccccc1)c1cc(Br)ccc1O | 100* | i | -4.0 | i | i | -0.73 | 51.5%* | i | -1.34 | -23.5
Cc1ccc(C(=O)Nc2ccc(OCc3ccccc3)cc2)cc1[N+](=O)[O-] | 25* | i | -3.1 | i | i | -0.6 | i | i | -1.07 | -4.5
Cc1ccc(NC(=O)CSC2=C(C#N)C(c3ccco3)CC(=O)N2)cc1 (stereo unspecified) | 25* | i | -2.4 | i | i | -0.06 | i | i | -1.05 | -12.0
CCC1(C)Cc2c(sc3[nH]c(=O)[nH]c(=O)c23)CS1 (stereo unspecified) | 100* | i | 1.4 | i | i | 0.25 | i | i | -1.13 | -9.5
Cc1noc(C)c1COc1cccc(C(=O)OCCOc2ccc(F)cc2)c1 | 100* | i | -5.9 | i | i | 0.59 | i | i | -1.04 | -11.5
COc1ccc(CCNc2nc(-c3sc(C)nc3C)cs2)cc1OC | 100* | i | -2.6 | i | i | -0.64 | 34.0%* | i | -0.926 | -16.0
CC(C)C[C@H]1CN=C(Nc2ccccc2)N1CC1CCCC1 | i | i | 13.0 | i | i | -1.81 | x | x | x | x
COc1ccc(-c2noc(CCC(=O)Nc3ccc(C)c(C)c3)n2)cc1 | i | i | 17.8 | i | i | -0.48 | x | x | x | x
CCCn1ncc([C@@H]2C[C@H]3CN(Cc4cccc(Cl)c4)C(=O)[C@]34CCCN24)c1C | i | i | 1.3 | i | i | 0.01 | x | x | x | x
CC1(C)C(C=C(Cl)Cl)C1C(=O)N/N=C/c1ccccc1F (stereo unspecified) | 25* | i | -14.3 | i | i | -1.72 | i | i | -1.09 | -13.0
COc1cccc(/C=N/NC(=O)c2ccccc2)c1OS(=O)(=O)c1ccccc1 | i | i | -4.3 | i | i | -0.68 | x | x | x | x
Cc1noc(C)c1COc1cccc(C(=O)OC(C)C#N)c1 (stereo unspecified) | i | i | -3.2 | i | i | -0.52 | x | x | x | x
c1ccc(Nc2nc(NCc3ccco3)c3ccccc3n2)cc1 | 25* | i | -8.7 | i | i | -16.6* | 47.0%* | i | -1.14 | -8.5
COCC(C)n1c(C)cc(C(=O)COC(=O)c2oc3ccccc3c2C)c1C (stereo unspecified) | 100* | i | -7.7 | i | i | 0.05 | 26.5%* | i | -0.885 | -13.0
COc1cccc(C(=O)Oc2cc3c4c(c2)C(C)=CC(C)(C)N4C(=O)C3=O)c1 | i | i | 3.7 | i | i | 0.63 | x | x | x | x
COCc1cc(C)nc(NC2CC(C)(C)NC(C)(C)C2)c1C#N | i | i | -4.0 | i | i | -0.63 | x | x | x | x
O=C(COc1ccccc1)Nc1ccc(S(=O)(=O)N2CCOCC2)cc1 | i | i | 0.8 | i | i | -0.53 | x | x | x | x
O=c1cc(C(F)(F)F)[nH]c2ccc(OC(F)(F)F)cc12 | 100* | i | -16.3 | i | i | 0.13 | 43.0%* | i | -0.874 | -21.0
SMILES | ANO1 block | TMEM16A act | GPR7 antagonist | CHT block | CHT allo act | Kir21 block | TMEM16A reconf | HEK293 Ca mobil | Parental YFP cnt | ClC-1 rat inh
CC(C)OC(=O)C1C2C=CC3(CN(C(C)c4ccc(Br)cc4)C(=O)C13)O2 (stereo unspecified) | 25* | i | -3.9 | i | i | 0.16 | i | i | -1.16 | -14.0
Cc1ccc(-c2ccccc2[C@@H]2C[C@H]3CN(C)C(=O)[C@]34CCCN24)o1 | i | i | -8.3 | i | i | -0.12 | x | x | x | x
O=S(=O)(c1ccccc1Cl)N1CCCC1c1nc(-c2ccccc2Cl)no1 (stereo unspecified) | 100* | i | -5.6 | i | i | -0.19 | 17.5%* | i | -1.1 | -14.5
O=C(Nc1ccc(Cc2nc3ccccc3s2)cc1)c1ccncc1 | 25* | i | 18.2 | i | i | 1.09 | 17.0%* | i | -0.984 | -11.5
Cn1c(CNC(=O)c2ccco2)nnc1SCC(=O)Nc1ccccc1Cl | i | i | x | i | i | -1.96 | x | x | x | x
O=C(CCNC(=O)c1ccccc1Cl)Nc1ccncc1 | i | i | -18.7 | i | i | 0.21 | x | x | x | x
COc1cccc2c1OC[C@@H](CO)[C@H]2N(C)C(=O)Nc1ccc(Cl)cc1Cl | i | i | -14.3 | i | i | 1.04 | i | i | -1.12 | -11.0
CCOc1ccc(C(=O)NCC(C)NC(=O)c2ccc(OCC)cc2)cc1 (stereo unspecified) | 25* | i | -9.6 | i | i | 3.89 | i | i | -0.789 | -11.0
CC(=O)N1CCc2cc(S(=O)(=O)NCC(=O)NCc3ccc(F)cc3)ccc21 | i | i | -8.6 | i | i | 0.06 | x | x | x | x
CCCn1c(SCC(=O)NCc2ccc(OC)cc2)n[nH]c1=O | i | i | -5.5 | i | i | -0.25 | x | x | x | x
Cc1ccc(NC(=O)CN2C(=O)COc3ccc(C)cc32)nc1 | 25* | i | -3.5 | i | i | -1.26 | i | i | -0.885 | -18.5
